Binding signal data for 23 molecules are collected here from article PMC8136818, “Evolving origin-of-transfer sequences on staphylococcal conjugative and mobilizable plasmids—who’s mimicking whom?”.

Sequences and labels used below:
B1: OT49.10 (dsDNA)
DNA 1: CTATCATTGTCCGATGATAGCAAATTCCCC
DNA 2: GGGGAATTTGCTATCATCGGACAATGATAG
B2: ossB408 (dsDNA)
DNA 1: TAATAGGTGGCAAATT
DNA 2: AATTTGCCACCTATTA
B3: OTUNa For/Rev_15 (dsDNA)
DNA 1: TGGCTTCGCCAGATTACCCATTATAAAATG
DNA 2: CATTTTATAATGGGTAATCTGGCGAAGCCA
B4: OT49.3 (dsDNA)
DNA 1: GACACTAGGTGTTTTTATGATATCACTATG
DNA 2: CATAGTGATATCATAAAAACACCTAGTGTC
B5: ossA45 C11G (dsDNA)
DNA 1: ATTGTGGGGTGACTTT
DNA 2: AAAGTCACCCCACAAT
B6: OT49.11 (dsDNA)
DNA 1: CCGATGATAGCAAATTCCCCTTATGCTCTT
DNA 2: AAGAGCATAAGGGGAATTTGCTATCATCGG
B7: ossA45-15 (dsDNA)
DNA 1: ATTGTGGGGTCACTAT
DNA 2: ATAGTGACCCCACAAT
B8: ossA45-14 (dsDNA)
DNA 1: ATTGTGGGGTCACATT
DNA 2: AATGTGACCCCACAAT
B9: OTUNa For/Rev_13 (dsDNA)
DNA 1: TTTAAAACCCTTGAAATATCTGGCTTCGCC
DNA 2: GGCGAAGCCAGATATTTCAAGGGTTTTAAA
B10: OT45.5 (dsDNA)
DNA 1: GGTCACTTTAAATTCTTTAAAACCCTTGAA
DNA 2: TTCAAGGGTTTTAAAGAATTTAAAGTGACC
B11: OT49.12 (dsDNA)
DNA 1: GATGATAGCAAATTCCCCTTATGCTCTTAC
DNA 2: GTAAGAGCATAAGGGGAATTTGCTATCATC
B12: ossA45-9 (dsDNA)
DNA 1: ATTGTGGGCTCACTTT
DNA 2: AAAGTGAGCCCACAAT
B13: ossA49-2 (dsDNA)
DNA 1: TATATGATATCACTAT
DNA 2: ATAGTGATATCATATA
B14: ossA45-16 (dsDNA)
DNA 1: ATTGTGGGGTCACTTA
DNA 2: TAAGTGACCCCACAAT
B15: ossA49-15 (dsDNA)
DNA 1: TTTATGATATCACTTT
DNA 2: AAAGTGATATCATAAA
B16: OT45.11 (dsDNA)
DNA 1: TATGGGGTCATATTTCCCTTATGCTCTTAC
DNA 2: GTAAGAGCATAAGGGAAATATGACCCCATA
B17: ossA45-10 (dsDNA)
DNA 1: ATTGTGGGGACACTTT
DNA 2: AAAGTGTCCCCACAAT
B18: ossA45-13 (dsDNA)
DNA 1: ATTGTGGGGTCAGTTT
DNA 2: AAACTGACCCCACAAT
B19: OT49.4 (dsDNA)
DNA 1: GTTTTTATGATATCACTATGAAATGTCCTA
DNA 2: TAGGACATTTCATAGTGATATCATAAAAAC
B20: ossA49-4 (dsDNA)
DNA 1: TTTTTGATATCACTAT
DNA 2: ATAGTGATATCAAAAA
B21: ossA49-1 (dsDNA)
DNA 1: ATTATGATATCACTAT
DNA 2: ATAGTGATATCATAAT
B22: ossB45 (dsDNA)
DNA 1: AATATGGGGTCATATT
DNA 2: AATATGACCCCATATT
B23: ossA49-13 (dsDNA)
DNA 1: TTTATGATATCAGTAT
DNA 2: ATACTGATATCATAAA

For the first assay, the target named is T1, SmpO49 (Staphylococcus aureus plasmid pWBG749, UniProt UPI0001BEA96A 1-84).
T1 sequence: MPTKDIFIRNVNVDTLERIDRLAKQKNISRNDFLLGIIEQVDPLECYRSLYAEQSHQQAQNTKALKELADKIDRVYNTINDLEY
Description: SPR (ReDCaT); 150 mM NaCl; 10 mM HEPES, 3 mM EDTA, 0.05% Tween 20, NaCl 150 mM (SmpO49 screens), 300 mM (SmpO45, SmpO408, SmpOUNa screens) or 250 mM (Table S4); pH and temperature not stated; protein 1 uM; high values mean tight binding. Conditions: protein: recombinant; tags: His6-TEV, cleaved; chain copies: 4. The method, boiled down:
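Tag-cleaved protein, expressed in E. coli BL21(DE3)pLysS and purified by nickel-affinity and size-exclusion chromatography, was screened on a Biacore T200 SA chip by reusable DNA capture. OriT oligonucleotides were captured at 1 μM on Fc2, with a control linker on Fc1. Protein at 1 μM was injected at 30 μl/min (60 s contact, 60 s dissociation) in 10 mM HEPES, 150 mM NaCl, 3 mM EDTA, 0.05% Tween 20. DNA binding is reported as %Rmax.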
B1: the binding signal was found to be 0.584 ± 0.045 %Rmax.

As to B4, the binding signal came out at 18.8 ± 0.402 %Rmax.

For the molecule B6, the binding signal was determined as 0.467 ± 0.033 %Rmax.

Take B11: the binding signal came to 0.431 ± 0.0378 %Rmax.

In the case of B13, the binding signal was 26.3 ± 1.74 %Rmax.

B15: the binding signal turned out to be 26.8 ± 1.07 %Rmax.

Turning to B19, the binding signal was determined as 17 ± 0.325 %Rmax.

Turning to B20, the binding signal worked out at 12.1 ± 1.41 %Rmax.

B21: the binding signal came out at 26.7 ± 1.94 %Rmax.

B23: the binding signal turned out to be 18.1 ± 1.02 %Rmax.

The target of another assay is T2, SmpO45 (Staphylococcus aureus plasmid pWBG745, UniProt UPI0001BEA8D3 1-84).
T2 sequence: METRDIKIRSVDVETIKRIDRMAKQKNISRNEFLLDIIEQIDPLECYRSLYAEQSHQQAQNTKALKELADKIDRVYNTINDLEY
Description: SPR (ReDCaT); 250 mM NaCl; 10 mM HEPES, 3 mM EDTA, 0.05% Tween 20, NaCl 150 mM (SmpO49 screens), 300 mM (SmpO45, SmpO408, SmpOUNa screens) or 250 mM (Table S4); pH and temperature not stated; protein 1 uM; high values mean tight binding. Conditions: protein: recombinant; tags: His6-TEV, cleaved; chain copies: 4.
As to B2, the binding signal was found to be 0.4 %Rmax.

For the molecule B22, the binding signal worked out at 21.6 %Rmax.

The next assay deals with T3, SmpO408 (Staphylococcus aureus M0408).
T3 chain: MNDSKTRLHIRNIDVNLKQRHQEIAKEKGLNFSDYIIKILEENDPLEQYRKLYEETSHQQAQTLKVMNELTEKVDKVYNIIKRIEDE
The description is as above. The conditions noted are these: protein: recombinant; tags: His6-TEV, cleaved; chain copies: 4.
On to B2, for which the binding signal is 34.2 %Rmax.

As for B22, the binding signal was determined as 0.9 %Rmax.

In another assay the target is T4, SmpOUNa (plasmid pC02).
T4 chain: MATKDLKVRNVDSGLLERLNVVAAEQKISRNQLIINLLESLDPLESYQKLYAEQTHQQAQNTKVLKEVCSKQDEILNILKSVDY
As to the kind of experiment: SPR (ReDCaT); 300 mM NaCl; 10 mM HEPES, 3 mM EDTA, 0.05% Tween 20, NaCl 150 mM (SmpO49 screens), 300 mM (SmpO45, SmpO408, SmpOUNa screens) or 250 mM (Table S4); pH and temperature not stated; protein 1 uM; high values mean tight binding. Conditions: protein: recombinant; tags: His6-TEV, cleaved; chain copies: 4. The method, boiled down:
(§1)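 Tag-cleaved protein, expressed in E. coli BL21(DE3)pLysS and purified by nickel-affinity and size-exclusion chromatography, was screened on a Biacore T200 SA chip by reusable DNA capture. OriT oligonucleotides were captured at 1 μM on Fc2, with a control linker on Fc1. Protein at 1 μM was injected at 30 μl/min (60 s contact, 60 s dissociation) in 10 mM HEPES, 300 mM NaCl, 3 mM EDTA, 0.05% Tween 20. DNA binding is reported as %Rmax.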
For the molecule B3, the binding signal stood at 5.46 ± 0.605 %Rmax.

On to B9, for which the binding signal worked out at 2.14 ± 0.24 %Rmax.

The target of the next assay is T2, SmpO45. The assay is described as above. The conditions noted are these: protein: recombinant; tags: His6-TEV, cleaved; chain copies: 4. Summed up:
as §1
Consider B5, for which the binding signal amounted to 0.641 ± 0.0361 %Rmax.

In the case of B7, the binding signal was found to be 38.6 ± 1.09 %Rmax.

For the molecule B8, the binding signal is 38.9 ± 1.1 %Rmax.

In the case of B10, the binding signal stood at 17.8 ± 1.2 %Rmax.

For the molecule B12, the binding signal was found to be 0.616 ± 0.0355 %Rmax.

With B14, the binding signal came to 43.4 ± 1.14 %Rmax.

On to B16, for which the binding signal came to 21.2 ± 1.26 %Rmax.

As to B17, the binding signal worked out at 6.42 ± 0.416 %Rmax.

Turning to B18, the binding signal worked out at 30.8 ± 1.19 %Rmax.

In a further assay the target is T4, SmpOUNa. As to the kind of experiment: SPR (ReDCaT); 250 mM NaCl; 10 mM HEPES, 3 mM EDTA, 0.05% Tween 20, NaCl 150 mM (SmpO49 screens), 300 mM (SmpO45, SmpO408, SmpOUNa screens) or 250 mM (Table S4); pH and temperature not stated; protein 1 uM; high values mean tight binding. The conditions noted are these: protein: recombinant; tags: His6-TEV, cleaved; chain copies: 4.
On to B22, for which the binding signal is 1.4 %Rmax.

A further assay has as its target T5, SmpOSep (Staphylococcus epidermidis VCU120).
T5 chain: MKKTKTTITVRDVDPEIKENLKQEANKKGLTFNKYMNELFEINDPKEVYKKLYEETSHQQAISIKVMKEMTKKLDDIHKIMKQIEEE
Described as above. The conditions noted are these: protein: recombinant; tags: His6-TEV, cleaved; chain copies: 4.
Take B22: the binding signal came to 0.5 %Rmax.

Another assay addresses T6, SmpO49-F7K (Staphylococcus aureus plasmid pWBG749, UniProt UPI0001BEA96A 1-84, F7K).
T6 sequence: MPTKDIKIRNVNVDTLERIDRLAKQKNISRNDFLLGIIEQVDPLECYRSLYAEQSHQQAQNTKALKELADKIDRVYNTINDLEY
Described as above. The conditions noted are these: protein: recombinant; tags: His6-TEV, cleaved; chain copies: 4.
Take B22: the binding signal stood at 26.1 %Rmax.
